# FBW7 act: human FBW7 E3 ligase activation, primary screen; Q969H0; AlphaScreen FBW7–phospho-cyclin E peptide binding, activator screen; normalized activity (activation), % at 26.1 µM; actives 0.13% (n = 650,000); AID 1259310; in the data active = normalized activity above about 1.9%;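 note: purified mutant Fbw7 with reduced substrate affinity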
# TEAD-YAP inh: TEAD-YAP interaction inhibition; HEK-TIYL cells, TEAD-Gal4/YAP UAS-luciferase luminescence; inhibition, % at 9.12 µM; actives 1.4% (n = 640,000); AID 1259422; in the data active = inhibition above about 32%;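 note: 0% = median of test compound wells and 100% = reference inhibitor wells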
# GPR151 ag: human GPR151 activation. actives 1% (n = 650,000). PathHunter beta-arrestin GPR151 cells, luminescence. Q8TDV0. activation, % at 11.2 µM; in the data active = activation above about 4.9%;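 note: 0% = median of compound wells and 100% = cells with positive control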
# Target sequence (Q8TDV0 whole entry, looked up): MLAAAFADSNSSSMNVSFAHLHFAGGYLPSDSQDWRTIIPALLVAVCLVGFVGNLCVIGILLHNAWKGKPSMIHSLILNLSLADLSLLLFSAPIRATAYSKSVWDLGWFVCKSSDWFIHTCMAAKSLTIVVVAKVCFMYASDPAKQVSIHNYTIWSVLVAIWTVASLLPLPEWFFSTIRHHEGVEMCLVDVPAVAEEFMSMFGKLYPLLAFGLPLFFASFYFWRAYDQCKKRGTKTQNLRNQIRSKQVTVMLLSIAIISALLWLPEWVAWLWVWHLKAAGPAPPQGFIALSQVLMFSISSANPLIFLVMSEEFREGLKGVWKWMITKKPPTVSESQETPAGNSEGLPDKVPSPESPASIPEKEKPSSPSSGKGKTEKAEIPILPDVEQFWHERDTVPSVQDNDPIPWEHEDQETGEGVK
# MITF primary: human MITF inhibition, primary screen. inhibition, % at 2.6 µM. AlphaScreen MITF homodimerization, bead proximity signal. actives 0.91% (n = 650,000). O75030; in the data active = inhibition above about 50%;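 note: 0% = vehicle wells with protein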
# GPR151 conf act: human GPR151 activation, confirmation screen; activation, % at 11.2 µM; 6,700 tested, under 10 active; GPR151 PathHunter beta-arrestin cells, luminescence, 90 min; % of EA-reagent control over plate median; shares compounds with GPR151 ag;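 active = mean percent activation across replicates above the confirmation screen cutoff of 4.91%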
# GPR119 ag: GPR119 activation, counter-screen for GPR151 activators; shares compounds with GPR151 ag; actives 0.3% (n = 6,700); GPR119 PathHunter beta-arrestin cells, luminescence, 90 min; 0 = compound-well median, 100 = enzyme-acceptor control; AID 1508611; activation, % at 11.2 µM;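 active = mean percent activation in the counterscreen above 29.09%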;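 note: counterscreen on off-target GPR119 to flag nonselective hits from the GPR151 activator screen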
# An asterisk follows results filed as active; . = no result shown. This is a sample that favours compounds with a hit; in the whole collection about 3.4% have one here.
SMILES,FBW7 act,TEAD-YAP inh,GPR151 ag,MITF primary,GPR151 conf act,GPR119 ag
O=C(CN(c1ccccc1)S(=O)(=O)c1ccccc1)N1CCOCC1,0,12,0,0,.,.
N#CC1=C(N)N(c2cccc(C(F)(F)F)c2)C2=C(C(=O)CCC2)C1c1ccc2c(c1)OCO2 (centres undefined),0,-5,5.0*,11,1,8
C=CCn1c(C(=O)OCC)cc2oc(C)cc21,0,4,5.7*,-7,0,6
c1cncc(CNc2nccn3c(-c4ccc5ccccc5c4)cnc23)c1,0,5,-1,7,.,.
COc1ccc(/C=N/NC(=O)COc2ccc(Cl)cc2Cl)cc1O,0,4,9.4*,2,0,-1
O=C(Nc1cccc(N2CCC(NC(CCn3ccnc3)c3ccccc3)CC2)c1)C1CC1 (centres undefined),0,9,1,15,.,.
CSc1nnc(NC(=O)c2ccccc2[N+](=O)[O-])s1,0,-18,-1,1,.,.
Cc1cc(Cl)c(OCCCN2CCNCC2)c(Br)c1,0,1,2,47,.,.
CCOc1ccc(C(=O)Nc2nc3c(ccc4ccccc43)s2)cc1,0,0,5.5*,5,-1,-3
Cn1c(=O)[nH]c(=O)c2c1nc(N1CCN(c3cccc(Cl)c3)CC1)n2Cc1ccccc1,0,1,5.3*,-15,2,6
CC(=O)n1cc(/C=c2\sc3nc4cc(C)c(C)cc4n3c2=O)c(-c2ccc(F)cc2)n1,0,-7,6.1*,-12,1,-7
C/C(=N\NC(=O)CNc1ccccc1Cl)C(C)(C)C,0,-9,5.9*,-5,-1,-4
CCC(C)n1c(SCC(=O)NCCC(C)C)nc2ccsc2c1=O (centres undefined),0,-7,-2,-11,.,.
Cc1nc2nc(SCC(=O)NC3CCCCC3)nn2c(C)c1Cc1c(F)cccc1Cl,0,4,6.4*,8,0,2
CC(=O)N1CCc2cc(Br)cc(S(=O)(=O)N3CCCCC3)c21,0,-4,1,15,.,.
Cc1c(O)ccc(C(=O)CN2CCN(c3ccccc3F)CC2)c1O,0,3,5.0*,-1,1,1
Cc1cccn2c(CNCCc3ccccn3)c(C(=O)N3CCOCC3)nc12,0,-6,5.9*,-9,0,3
CC1(C)[C@H]2CC=C(CN3CCC(n4nccc4NC(=O)CCOc4ccccc4)CC3)[C@@H]1C2,0,7,5.3*,2,0,4
COCCCNC(=O)CN(c1ccccc1C)S(=O)(=O)c1ccc(Cl)cc1,0,-2,0,-26,.,.
CCS(=O)(=O)Nc1ccccc1Oc1ccccc1,0,4,0,10,.,.
CCC[C@@H]1NC(=O)[C@@H]2C[C@H](NC(=O)Nc3cc(Cl)ccc3C)CN2C1=O,0,-5,0,12,.,.
CCOC(=O)C1CCN(S(=O)(=O)c2cc(Cl)c(C)cc2OC)CC1,0,-16,2,-6,.,.
O=C(CN1Cc2ccccc2OC(c2ccccc2F)C1)N1CCCC1c1n[nH]c(=O)[nH]1 (centres undefined),0,-8,7.5*,-11,0,2
O=C(C[n+]1ccccc1)N/N=C/c1cccs1,0,8,6.1*,12,1,2
COc1ccc(OC)c(CN2CCN(c3ccccc3OC)CC2)c1,1,3,-1,23,.,.
SMILES,FBW7 act,TEAD-YAP inh,GPR151 ag,MITF primary,GPR151 conf act,GPR119 ag
COc1ccc(S(=O)(=O)NCCCCCC(=O)O)cc1C(=O)O,0,0,8.8*,10,1,-3
O=C1CCC(=O)N1c1ccc(CSc2nnnn2C2CCCCC2)cc1,1,-6,6.9*,-2,0,-4
CC1(C)CC(=O)C2=C(C1)Nc1cc(C(=O)c3ccccc3)ccc1N1C(=O)c3ccccc3C21 (centres undefined),0,17,5.1*,2,1,9
COc1cccc2cc(-c3csc(Nc4ccc(Cl)cc4Cl)n3)c(=O)oc12,0,-5,-1,-3,.,.
Nc1ncc(-c2ccncc2)nc1NCc1ccccc1,0,7,2,-2,.,.
CCOc1ccc(C(=O)N2CCCC2C(=O)O)cc1 (centres undefined),0,1,0,0,.,.
CC(=O)Nc1ccc(Nc2nc(Nc3ccncn3)nc3c2ncn3C(C)C)cc1,0,-9,-1,4,.,.
CCc1cc(N2CCN(C)CC2)n2nc3nc(C)cc(C)c3c2n1,0,-12,7.2*,-4,1,11
CCCCc1ccc(C2=N/C(=C\c3ccccc3)C(=O)O2)cc1,0,-2,6.4*,1,0,-10
COc1ccc(OC)c(-n2c(CN3CCC(C(N)=O)CC3)nc3ccccc3c2=O)c1,0,15,5.6*,5,0,-11
COc1ccc(O)c(C2NC(=O)NC(C)=C2C(=O)OC(C)C)c1 (centres undefined),0,-14,0,3,.,.
COc1ccc(S(=O)(=O)NNC(=S)NCC2CCCO2)c(OC)c1 (centres undefined),0,-1,5.0*,1,-1,-10
Cc1cc(SCc2ccccc2Cl)nc(=O)[nH]1,0,-14,7.6*,-9,0,5
Cc1cc(C(F)(F)F)c(C#N)c(SC2CC(=O)N(c3ccccc3)C2=O)n1 (centres undefined),1,0,9.3*,12,1,0
CCOc1c(C)cc(S(=O)(=O)NCCCCN2CCOC(c3ccccc3)C2)cc1C (centres undefined),0,5,11*,8,1,-1
CCN1CCN(C(c2ccc3ncccc3c2)c2nnnn2C(C)(C)C)CC1 (centres undefined),0,0,1,10,.,.
COc1cc2[nH]c(=S)nc(NCCCN3CCCCC3C)c2cc1OC (centres undefined),0,-3,0,16,.,.
S=C(Nc1ccc(Cl)cc1)N(Cc1ccccc1Cl)C1CCCC1,0,-9,2,-5,.,.
CCCSc1ncnc2c1c(-c1ccccc1)cn2-c1cccc(F)c1,0,-4,7.6*,-7,0,13
CC(C)(c1ccc(O)cc1)c1ccc(O)cc1,0,-4,-1,9,.,.
N#CCSc1nc2cc(C(=O)N3CCN(c4ccccc4)CC3)ccc2c(=O)n1C1CCCCC1,0,-4,11*,-11,1,8
C=CCN1CC(C(=O)N2Cc3ccccc3OC(CCCC)C2)CC1=O (centres undefined),0,9,2,3,.,.
O=C(CSc1nnc(NC(=O)Cc2ccc(F)cc2)s1)NCC1CCCO1 (centres undefined),1,10,5.0*,4,0,11
CCCCN(CCCC)S(=O)(=O)c1ccc(C(=O)Nc2sc3c(c2C(=O)OCC)CCN(C(C)=O)C3)cc1,0,4,0,-16,.,.
CC1CCCC(NC(=O)C2N(Cc3ccc(F)cc3)C(=O)C3C(C(=O)Nc4ccc(Cl)cc4)C4C=CC32O4)C1C (centres undefined),0,1,5.3*,-9,0,0
Cc1ccc(NC(=O)/C(=C/c2cccc([N+](=O)[O-])c2)NC(=O)c2cccs2)c(Br)c1,0,4,6.9*,16,5.5*,-4
CC1(C)CC(=O)C2=C(C1)OC1=C(C(=O)CC(C)(C)C1)C2c1cc(Cl)cc(Cl)c1OCc1ccc(Cl)cc1Cl,0,8,5.5*,-9,0,11
